# Assay results reported in PubChem BioAssay (NCI).
# Where “and” joins values, the source holds several entries; their conditions need not be identical. Equal entries are not always repeated. About 83,000 compounds went through this panel and 20% of them were active in at least one assay; those are over-represented in the sample as a whole.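 In brief: 96-well plates, 48 h treatment, single concentration, percent growth endpoint.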 Calls of active or inactive are those of the source. How the source made its calls: active means growth percent below 10; inactive means the rest.
# Test system: MCF7 breast
# Experiment: NCI-60 one-dose screen, 48 h (100 = growth as untreated, 0 = no growth, -100 = all killed)
# Conditions: 10 µM unless noted
row,SMILES,growth
1,CC1OC(Oc2c(-c3cc(O)c(O)c(O)c3)oc3cc(O)cc(O)c3c2=O)C(O)C(O)C1O (stereo not drawn),77.9% [100 µM] (inactive) and -43.3% [100 µM] (active)
2,CC1(C)Oc2ccc3c(=O)cc(-c4ccc(F)cc4)oc3c2C1C(=O)O (stereo not drawn),86.7% [100 µM] (inactive) and 80.6% [100 µM] (inactive)
3,COc1ccc(/C=c2\[nH]c3nc(=O)c(N4CCOCC4)c(N)n3c2=O)cc1,56.5% [100 µM] (inactive) and 43.7% [100 µM] (inactive)
4,CCOC(=O)C(=O)C(CCC(=O)c1ccc2ccccc2c1O)C(=O)OCC (stereo not drawn),69.9% [100 µM] (inactive) and 81.3% [100 µM] (inactive)
5,CC1=CC(=O)c2ccc(C)cc2C1=O,-70.7% [100 µM] (active) and -100% [100 µM] (active)
6,CC(C)O/N=C/c1cc(NC(=S)OC(C)C)ccc1Cl,-77.4% [100 µM] (active) and 3.65% [100 µM] (active)
7,NC(Cc1ccc(S(=O)(=O)O)cc1)C(=O)NC(Cc1ccc(S(=O)(=O)O)cc1)C(=O)NC(Cc1ccc(S(=O)(=O)O)cc1)C(=O)NC(Cc1ccc(S(=O)(=O)O)cc1)C(=O)O (stereo not drawn),87.7% [100 µM] (inactive) and 83.5% [100 µM] (inactive)
8,CC1CC(=O)N(N(C)C)C2(C#N)C(=O)N=C(N)C12C#N (stereo not drawn),-67.7% [100 µM] (active) and -64.1% [100 µM] (active)
9,O=C(NC1=NC2C=CC([N+](=O)[O-])=CC2S1)C(=O)Nn1c(=S)[nH]c2ccccc2c1=O (stereo not drawn),52.7% [100 µM] (inactive) and 8.91% [100 µM] (active)
10,O=C(CCc1ccc(O)c(O)c1)c1ccc(O)c(O)c1O,-69.8% [100 µM] (active) and -72.6% [100 µM] (active)
11,COC(=O)/C=C\C(C#N)(C#N)N=Cc1ccsc1,-73.8% [100 µM] (active) and -39.1% [100 µM] (active)
12,N#Cc1c(N)oc(-c2cccc([N+](=O)[O-])c2)c1C#N,12.3% [100 µM] (inactive) and -50% [100 µM] (active)
13,COc1cc2oc3c(c(=O)c2c(O)c1/C=C/C(C)C)CCC(C)(C)Oc1cc(O)ccc1-3,-61% [100 µM] (active) and -100% [100 µM] (active)
14,COc1ccc2cc1Oc1ccc(cc1)C[C@@H]1c3cc(c(OC)cc3CCN1C)Oc1c(OC)c(OC)cc3c1[C@H](C2)N(C)CC3,35.9% [100 µM] (inactive) and -90.5% [100 µM] (active)
15,C[N+](C)(CCNC(=O)c1cccc2cc3ccccc3nc12)Cc1ccc([N+](=O)[O-])s1,37.1% [25 µM] (inactive) and 55.9% [25 µM] (inactive)
16,CC(C)CCCC(C)[C@H]1CC[C@H]2[C@@H]3CC[C@H]4C[C@@H](CCC=C(c5cc(Cl)c(O)c(C(=O)O)c5)c5cc(Cl)c(O)c(C(=O)O)c5)CC[C@]4(C)[C@H]3CC[C@]12C (stereo partly drawn) (tested in a mixture with another compound),97.3% [50 µM] (inactive)
17,COC(=O)C(C(=O)C(=O)NC1Nc2ccc(C)cc2S1)c1nc2ccc(Cl)cc2[nH]c1=O (stereo not drawn),79.7% [100 µM] (inactive) and 65.5% [100 µM] (inactive)
18,COC(=O)C(=O)C(C(=O)C(=O)Nc1ccc(Cl)c(Cl)c1)c1nc2ccc(C(=O)c3ccccc3)cc2[nH]c1=O (stereo not drawn),32.4% [100 µM] (inactive) and 5.18% [100 µM] (active)
19,Cn1c2c(c3ccccc3c1=O)C(=O)c1ccccc1-2,26.8% [100 µM] (inactive) and 7.69% [100 µM] (active)
20,COc1ccc2nc(N/N=C/c3ccc(C)s3)cc(C)c2c1,-92.2% [100 µM] (active) and -100% [100 µM] (active)
21,Cc1ccc(F)cc1NC(=O)O/N=C(\Cl)C(C)C,72.4% [100 µM] (inactive) and 46.2% [100 µM] (inactive)
22,C=C(CCC(C(=O)O)C1CCC2(C)C3=C(CCC12C)C1(C)CCC(O)C(C)(C)C1CC3)C(C)C (stereo not drawn),-52.5% [100 µM] (active) and -56.2% [100 µM] (active)
23,C[C@@H]1C[C@](O)([C@@H](C)Cl)C(=O)O[C@@H]2CCN3CC=C(COC(=O)[C@]1(C)O)[C@H]23,82.2% [100 µM] (inactive) and 71.5% [100 µM] (inactive)
